From the supplement of paper PMC12645437, “Orthogonal IMiD-Degron Pairs Induce Selective Protein Degradation in Cells” (ACS Chemical Biology, 2025)
The full ranking holds about 8,300 sequences; the median of “log2 fold change of degron read counts, EGFP-low vs EGFP+ sorted cells (limma voom), compound-induced degradation” is about -1.1, and the highest 2% start at about 3.2. Many of the other results were omitted from the sample, so the highest values are more common in it than they were.

T1: CRBN, Q96SW2
T1 chain: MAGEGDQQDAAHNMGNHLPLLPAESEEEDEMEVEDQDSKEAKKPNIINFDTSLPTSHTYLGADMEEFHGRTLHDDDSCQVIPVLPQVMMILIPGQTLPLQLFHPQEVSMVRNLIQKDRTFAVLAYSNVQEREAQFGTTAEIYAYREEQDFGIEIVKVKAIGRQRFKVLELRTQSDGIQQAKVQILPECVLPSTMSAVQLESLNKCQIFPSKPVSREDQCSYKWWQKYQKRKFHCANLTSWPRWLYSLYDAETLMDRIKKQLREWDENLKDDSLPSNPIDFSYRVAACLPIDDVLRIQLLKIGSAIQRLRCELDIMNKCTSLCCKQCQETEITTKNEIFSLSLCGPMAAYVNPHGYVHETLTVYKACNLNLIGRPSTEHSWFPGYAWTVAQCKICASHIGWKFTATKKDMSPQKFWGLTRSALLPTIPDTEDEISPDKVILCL


Molecular target: T1, CRBN, Q96SW2
Test: log2 fold change of degron read counts, EGFP-low vs EGFP+ sorted cells (limma voom), compound-induced degradation; higher = more compound-induced degradation of the degron-EGFP fusion; degrons are variants of IKZF1/3 zinc finger 2; compound dose not given here
Details: Jurkat, 18 h
[1] = compound: compound 19 (5-tert-butyl-thalidomide)
[2] = compound: compound 22 (5-morpholino-thalidomide)
[3] = compound: compound 33 (diphenyl IMiD analogue)
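Also: pooled lentiviral library of zinc finger degron-EGFP fusions in mCherry-positive Jurkat cells, FACS-sorted after compound exposure, with degron abundance counted by next-generation sequencing.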

Sequence	log2 fold change of degron read counts [1]	log2 fold change of degron read counts [2]	log2 fold change of degron read counts [3]	log2 fold change of degron read counts (compound: thalidomide)
FCCPVCGAHFTQKGNLLRHIKL [46F_47C_49P_50V_52G_53A_54H_55F_67L_, Q9UKT9]	1.59	0.752	1.65	0.961
LRCNQCGFFCTQKGNLLRHIKL [46L_47R_49N_50Q_52G_53F_54F_55C_67L_, Q9UKT9]	-1.45	-1.65	-1.16	-0.846
FGCEICGASFTQKGNLLRHIKL [46F_47G_49E_50I_52G_53A_54S_55F_67L_, Q9UKT9]	3.07	2.12	1.77	1.03
FDCEICGASFTQKGNLLRHIKL [46F_47D_49E_50I_52G_53A_54S_55F_67L_, Q9UKT9]	3.18	0.784	0.437	1.24
FSCEICGASFTQKGNLLRHIKL [46F_47S_49E_50I_52G_53A_54S_55F_67L_, Q9UKT9]	3.56	2.8	2.11	1.64
FCCEICGASFTQKGNLLRHIKL [46F_47C_49E_50I_52G_53A_54S_55F_67L_, Q9UKT9]	3.35	2.7	2.35	2.35
FHCEICGASFTQKGNLLRHIKL [46F_47H_49E_50I_52G_53A_54S_55F_67L_, Q9UKT9]	3.13	2.67	1.52	0.22
FKCEICGASFTQKGNLLRHIKL [46F_47K_49E_50I_52G_53A_54S_55F_67L_, Q9UKT9]	1.57	-0.809	-2.2	-0.268
FYCEICGASFTQKGNLLRHIKL [46F_47Y_49E_50I_52G_53A_54S_55F_67L_, Q9UKT9]	3.72	3.7	2.91	1.64
FMCEICGASFTQKGNLLRHIKL [46F_47M_49E_50I_52G_53A_54S_55F_67L_, Q9UKT9]	1.61	1.94	2.9	2
FQCEICGASFTQKGNLLRHIKL [46F_47Q_49E_50I_52G_53A_54S_55F_67L_, Q9UKT9]	2.5	2.8	2.23	3.75
